High-throughput results (PubChem)
RXFP1 antag: antagonists of human relaxin receptor RXFP1; Q9HBX9; HEK293-RXFP1, relaxin-stimulated cAMP HTRF, 30 min; stronger effect = lower value; activity change, negative = inhibition, % at 57.5 µM; 0.59% of 350,000 active; AID 1259400;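 active means activity change of -60% or lower, but not beyond a set lower limit; inconclusive means change between -60% and -40%, or beyond the set limit; inactive means change above -40%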
Target sequence (Q9HBX9 whole entry, looked up): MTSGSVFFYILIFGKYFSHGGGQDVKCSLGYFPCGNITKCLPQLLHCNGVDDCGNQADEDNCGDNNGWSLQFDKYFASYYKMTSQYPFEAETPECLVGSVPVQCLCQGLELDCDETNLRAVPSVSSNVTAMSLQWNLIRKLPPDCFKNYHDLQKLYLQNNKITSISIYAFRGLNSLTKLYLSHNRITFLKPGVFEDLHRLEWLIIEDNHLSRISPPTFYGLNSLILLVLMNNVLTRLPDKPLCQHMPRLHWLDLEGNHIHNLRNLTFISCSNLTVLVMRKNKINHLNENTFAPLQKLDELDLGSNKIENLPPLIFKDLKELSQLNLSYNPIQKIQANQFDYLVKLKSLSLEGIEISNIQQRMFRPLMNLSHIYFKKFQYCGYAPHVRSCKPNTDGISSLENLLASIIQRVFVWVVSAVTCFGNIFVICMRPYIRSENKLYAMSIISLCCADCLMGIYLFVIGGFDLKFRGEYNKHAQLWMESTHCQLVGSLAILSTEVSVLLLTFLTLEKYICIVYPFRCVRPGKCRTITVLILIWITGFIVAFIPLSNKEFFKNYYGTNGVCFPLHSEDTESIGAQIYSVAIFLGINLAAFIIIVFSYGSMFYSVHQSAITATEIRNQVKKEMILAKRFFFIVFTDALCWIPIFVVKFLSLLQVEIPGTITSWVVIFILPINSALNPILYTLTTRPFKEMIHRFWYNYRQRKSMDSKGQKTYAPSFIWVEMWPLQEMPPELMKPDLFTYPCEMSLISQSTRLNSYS
KCNH2 3.1 block: blocks the human KCNH2 3.1 channel isoform | AID 720553 | U2OS KCNH2 3.1, thallium flux FluxOr; stronger effect = lower value | 0.95% of 340,000 active | activity change, % (tested at about 1.8 µM);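 active means maximum activity change below -70%; inconclusive means maximum activity change from -70% to -50%; inactive means maximum activity change above -50%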;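 further: thallium influx rate constant from kinetic fluorescence after stimulation buffer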
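Measured as rate of thallium-driven FluxOr signal in transduced U2OS cells carrying the 3.1 channel, read kinetically for 2 min upon stimulation; values are rate constants scaled to DMSO control wells.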
RXFP1 ag: agonists of human relaxin receptor RXFP1; HEK293T-RXFP1 cAMP TR-FRET, 30 min; response scale: percent of porcine relaxin response, buffer zero; Potency, µM (doses to about 57.5 µM), usual class: activators; 0.3% of 370,000 active; AID 2676; active means well fitted activation curve with a large enough effect; inconclusive means small, poorly fitted or top-dose-only effect; further: nearly all actives have a fitted effect of over 60% in size
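HEK293 cells stably expressing RXFP1, treated 30 min at 37C with compounds plus PDE4 inhibitor Ro 20174; cAMP measured by HTRF TR-FRET. Normalized to buffer and 29 nM porcine relaxin; EC50 by Hill fit.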
KCNH2 WT inh: blocks the wildtype human KCNH2 potassium channel | U2OS, BacMam KCNH2, thallium flux FluxOr; stronger effect = lower value | activity change, % at 1.84 µM | 0.37% of 340,000 active;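 active means maximum activity change below -70%; inconclusive means maximum activity change between -70% and -50%; inactive means maximum activity change above -50%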
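U2OS cells transduced with wild-type KCNH2 virus are loaded with FluxOr dye for 45 min, and thallium flux is measured in kinetic reads before and after stimulation buffer. Rate constants are normalized to DMSO controls.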
Akt phos inh: inhibitors of Akt phosphorylation. AID 651550. 0.32% of 360,000 active. Neuro2A IGF-stimulated pAkt S473 HTRF, 20 min; stronger effect = lower value. activity change, % for hits at 50 µM; in the data active means activity change below about -80%; inconclusive means mostly about -51% to -80%
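Neuro2A cells in DMEM with 0.5% FBS, overnight at 37 deg C, given compound at single 50 µM final, then IGF (6 nM final) for 20 min at 37 deg C. Lysed; phospho-Akt Ser473 by HTRF after 24 h, 665/615 ratio.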
Of the large screens only hits and unclear results are named; the others gave an inactive call. Rows were chosen to be rich in hits. Some 1.7% of all compounds tested hit in one or more screens of this group.

Cn1cc(C(=O)c2ccc(Cl)cc2Cl)cc1C(=O)N/N=C(\N)COc1ccccc1	Akt phos inh -109%
CC(NC(=O)c1ccccc1)c1nc2ccccc2n1Cc1ccc(C#N)cc1 (stereo not drawn)	none
CC[N+](CC)(CCCCS(=O)(=O)[O-])CCNP1(=O)C=C(c2ccccc2)OC(c2ccccc2)=C1	RXFP1 ag 16µM
Cn1c(=O)c2sccc2n2c(CCCC(=O)N3CCCCC3)nnc12	RXFP1 ag 17.8µM (no result: Akt phos inh)
Cc1ccccc1-c1nnc(SCC(=O)NCC2CCCO2)o1 (stereo not drawn)	none
O=[N+]([O-])c1cc(S(=O)(=O)Nc2ccccc2)ccc1-n1nnc2ccccc21	KCNH2 3.1 block -183, KCNH2 WT inh -210
C=CC(=O)N1C/C(=C/c2ccc(F)cc2)C(=O)/C(=C\c2ccc(F)cc2)C1	RXFP1 antag -79.8 (no result: RXFP1 ag)
Cn1c(=O)c2c(ncn2CCC(=O)N/N=C/c2cccnc2)n(C)c1=O	RXFP1 ag 16µM
O=C(CSc1nc2ccccc2c(=O)[nH]1)N1CCCCC1	none (no result: RXFP1 antag)
N#C/C(=C\c1ccc([N+](=O)[O-])cc1)C(=O)NCCCn1ccnc1	none
COc1ccc([C@@H]2[C@@H]3C(=O)N(C(C)(C)C)C(=O)[C@@H]3[C@]3(Cc4ccccc4)C(=O)N(c4cccc(F)c4)C(=O)N23)cc1	KCNH2 3.1 block -73.8 (no result: RXFP1 antag)
CC[C@@H](C)[C@H](NC(=O)OCc1ccccc1)c1nnc([C@@H](NC(=O)OCc2ccccc2)[C@@H](C)CC)o1	KCNH2 3.1 block -85.8 (no result: RXFP1 antag)
N#C/C(=C/c1cn(-c2ccccc2)nc1-c1cccc(OCc2ccc(F)cc2)c1)C(=O)NCCCn1ccnc1	KCNH2 3.1 block -92
N#CC(c1ccccc1O)N1N=C(c2ccccc2)CC1c1ccccc1 (stereo not drawn)	none
COc1ccc(CCNCC(O)COc2ccc(Cl)cc2)cc1OC (stereo not drawn)	KCNH2 3.1 block inconclusive
CCc1ccc(N(CC)C(=O)c2sc3nc4n(c(=O)c3c2C)CCCC4)cc1	RXFP1 antag inconclusive (no result: KCNH2 3.1 block, KCNH2 WT inh, Akt phos inh)
CCOc1ccccc1NC(=O)CCc1c(C)nc2c3cccnc3nn2c1C	none (no result: KCNH2 3.1 block, KCNH2 WT inh, Akt phos inh)
CCCN(CC(=O)Nc1ccccc1C)C(=O)CCNC(=O)c1ccccc1Cl	none
C/C=C/c1ccc(OCC(O)CN(C)Cc2ccc(SC)cc2)c(OC)c1 (stereo not drawn)	KCNH2 3.1 block -112.3, KCNH2 WT inh inconclusive
Cc1sc(NC(=O)CSc2nnc(-c3ccc(F)cc3)o2)c(C#N)c1C	Akt phos inh -108%
O=C(Nc1ccc(S(=O)(=O)Nc2ccnn2-c2ccccc2)cc1)C(F)(F)F	none
Cc1cccc(NC2=NC(C)(C)N=C(N)N2)c1	none
CN(C)CCCNC(=O)/C=C/c1ccc2c(c1)OCO2	KCNH2 WT inh -73.8
Cc1c(S(=O)(=O)NCCc2ccccc2)c(=O)n(C)c(=O)n1C	KCNH2 WT inh -100
O=C(C1=C(O)C(=O)N(CCc2ccccc2)C1c1ccncc1)c1cc2ccccc2o1 (stereo not drawn)	RXFP1 ag 14.1µM
CC(OC(=O)c1nc(-c2ccccc2)n(-c2ccccc2)n1)C(=O)Nc1cc(Cl)cc(Cl)c1 (stereo not drawn)	KCNH2 WT inh -141.9
COC(=O)c1c(O)cc(C(C)(C)C)n(-c2ccc(F)cc2)c1=O	KCNH2 3.1 block -215.6, KCNH2 WT inh -115.8 (no result: RXFP1 antag)
COc1ccc(Cl)cc1S(=O)(=O)n1ccnc1C(C)C	KCNH2 3.1 block -82.7 (no result: RXFP1 antag)
CCCc1ccccc1OCCNS(=O)(=O)c1cc2c(cc1C)OCC(=O)N2	RXFP1 antag -61.5
COc1ccc(C(=O)Nc2ccc(S(=O)(=O)Nc3nccnc3OC)cc2)cc1OC	none
CSc1cnc2c(=O)[nH]c(=O)n(C)c2n1	none
Nc1ccc(Br)c2cccnc12	RXFP1 antag -64.9
CC(=O)Nc1ccc(NC(=O)/C=C/c2ccc3c(c2)OCO3)cc1	none
COC(=O)C1CCN(CC(=O)Nc2ccc3c(c2)OCCO3)CC1	none (no result: RXFP1 ag)
Cc1cccc(OCCOc2ccc(/C=N/NC(=O)Cc3nnc(N)s3)cc2)c1	none (no result: RXFP1 antag, KCNH2 3.1 block, KCNH2 WT inh, Akt phos inh)
Cc1ccc(NC(=O)NCC2CCN(Cc3cc(C)ccc3Cl)CC2)c(C)c1	KCNH2 WT inh -150.6
OCCSc1ncnc2c1oc1ccccc12	none
CC(C)Oc1cccc(NC(=O)C2(C)CCCN(C)C2)c1 (stereo not drawn)	none (no result: RXFP1 antag, KCNH2 3.1 block, RXFP1 ag, KCNH2 WT inh)
COc1cccc(CNC(=O)C(=O)Nc2c3c(nn2-c2ccccc2)CSC3)c1	none (no result: KCNH2 3.1 block, KCNH2 WT inh, Akt phos inh)
CCN1C(=O)N/C(=C/c2ccc(C)o2)C1=O	none
CCC1(CC)SCCNC1=O	KCNH2 WT inh -282 (no result: RXFP1 ag)
Cc1ccc(C)c(NC(=O)c2cc3c([nH]c4ccccc43)c(C)n2)c1	Akt phos inh -101%
CCCCCOC(=O)C(C)Sc1n[nH]c(=O)[nH]c1=O (stereo not drawn)	none
O=C(CCS(=O)(=O)c1ccccc1)N(CCCN1CCOCC1)c1nc2c(F)cccc2s1	RXFP1 antag -74.5
COc1cccc(-c2sc3ccccc3c2-c2ccc(OCCN3CCCCC3)cc2)c1	KCNH2 3.1 block -76 (no result: RXFP1 antag, RXFP1 ag)
Clc1ccc(C2[C@H]3CN(CC4CCCCC4)[C@H](c4ccccc4)C34CC2(c2ccccc2)C4)cn1 (stereo partly drawn)	KCNH2 3.1 block -209.6 (no result: RXFP1 antag)
COc1cc2ccccc2ccc1=NO	none (no result: RXFP1 ag)
Cc1ccc(C(=O)CN2C(=O)NC3(CCCCC3C)C2=O)s1 (stereo not drawn)	none
COc1ccccc1Oc1ccc2c(c1)C(=O)N(c1cccc3ncccc13)C2=O	RXFP1 antag -89
COc1ccc(NC(=O)c2cc(-c3ccc(C)cc3)on2)cc1OC	none
COc1cc(CN2CCCC(C)C2)ccc1OCc1ccccc1 (stereo not drawn)	KCNH2 3.1 block -84.5
Cc1ccc(Sc2ccc(N3CCC(C(=O)Nc4cc(C)cc(C)c4)CC3)nn2)cc1	none (no result: RXFP1 antag, KCNH2 3.1 block, KCNH2 WT inh, Akt phos inh)
COC(=O)c1c(NC(NC(=O)C(C)(C)C)C(Cl)(Cl)Cl)sc2c1CCC2 (stereo not drawn)	RXFP1 antag -81.4
CC1CCCCC1NC(=O)CCCCCn1c(=S)[nH]c2ccsc2c1=O (stereo not drawn)	RXFP1 antag -73.4 (no result: Akt phos inh)
COc1cc(C2C(C#N)=C(N)N(Nc3ccccc3)C3=C2C(=O)CC(C)(C)C3)ccc1OCc1cccc(F)c1 (stereo not drawn)	Akt phos inh -91.9%
O=C(NCCC1=CCCCC1)C(c1ccccc1)c1ccccc1	Akt phos inh -117.1%
CN(c1ccccc1)S(=O)(=O)c1ccc(Cl)c(C(=O)NC2=NCCS2)c1	none
COc1ccc(C(=O)C2CCCN(Cc3cccn3-c3nccs3)C2)cc1F (stereo not drawn)	KCNH2 3.1 block -117, KCNH2 WT inh -103
CCc1cc2c3c(c(=O)oc2cc1OCC(=O)OC)CCCC3	KCNH2 3.1 block -100.3
